Structures are written as SMILES. Unmarked numbers belong to inactive results. Records with an inconclusive call do not appear. Active and inactive are the calls of the source. Calls come from the whole dose curve; as a rule, active = well fitted curve in the direction sought with a large enough effect in the repeat runs; inconclusive = weak or mixed curves; inactive = no such curve, though single readings can be large; an effect the other way counts as inactive or inconclusive.

The nature of experiment [1]: A CellTox Green Cytotoxicity Assay to monitor cytotoxicity in HEK293 cells - 32 hour (AID 1224881). Note: nearly all actives have a fitted effect of over 40% in size. A digest of the protocol: (§1)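 HEK293 cells, 600/well, were preincubated 5 hours and then exposed to compounds at 37 C for up to 40 hours. A cell-impermeant cyanine dye staining dead-cell DNA was read by fluorescence at 0, 8, 16, 24, 32 and 40 h time points.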
Experiment [2] can be described thus: A CellTox Green Cytotoxicity Assay to monitor cytotoxicity in HepG2 cells - 0 hour (AID 1224882). Note: nearly all actives have a fitted effect of over 35% in size. The essentials:
(§2)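 HepG2 cells, 600/well, preincubated 5 h with CellTox Green dye, then exposed to Tox21 compounds in DMSO at 37 C for up to 40 h. Dead-cell DNA fluorescence read at the indicated time point.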

A short description of experiment [3]: A CellTox Green Cytotoxicity Assay to monitor cytotoxicity in HepG2 cells - 32 hour (AID 1224883). Note: nearly all actives have a fitted effect of over 50% in size. Note: potency is the fitted concentration of half-maximal effect. A digest of the protocol: as §2
Experiment [4] can be described thus: A CellTox Green Cytotoxicity Assay to monitor cytotoxicity in HEK293 cells - 8 hour (AID 1224884). Note: nearly all actives have a fitted effect of over 35% in size. Note: potency is the fitted concentration of half-maximal effect. A digest of the protocol: as §1
Experiment [5] in a line: qHTS RealTime-Glo MT Cell Viability Assay in HepG2 cells - 16 hour (AID 1224885). Note: nearly all actives have a fitted effect of over 50% in size. Note: potency is the fitted concentration of half-maximal effect. The essentials:
(§3)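 qHTS, HepG2, 600 cells/well, RealTime-Glo (NanoLuc + prosubstrate) added with cells; 5 h preincubation; DMSO compound addition; 37 C; luminescence at 0/8/16/24/32/40 h.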
(In general: In qHTS, concentration-response curves come from the screen itself.)

Experiment [6] is described as follows: qHTS RealTime-Glo MT Cell Viability Assay in HEK293 cells - 8 hour (AID 1224887). For activity change, negative = cytotoxicity: top concentration of the series differs between compounds. Note: nearly all actives have a fitted effect of over 50% in size. Note: potency is the fitted concentration of half-maximal effect. The essentials: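 600 cells/well were plated with the nonlytic NanoLuc/prosubstrate reagent, pre-incubated 5 h, then given 23 nL of compound in DMSO. Incubation at 37 C for 40 h, with luminescence from viable-cell-reduced substrate read repeatedly from 0 h.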
Experiment [7] in a line: A CellTox Green Cytotoxicity Assay to monitor cytotoxicity in HEK293 cells - 16 hour (AID 1224888). Note: nearly all actives have a fitted effect of over 35% in size. The essentials:
as §1

Experiment [8] in a line: qHTS RealTime-Glo MT Cell Viability Assay in HepG2 cells - 0 hour (AID 1224889). Note: nearly all actives have a fitted effect of over 50% in size. Note: potency is the fitted concentration of half-maximal effect. A digest of the protocol: as §3
The nature of experiment [9]: A CellTox Green Cytotoxicity Assay to monitor cytotoxicity in HepG2 cells - 8 hour (AID 1224890). Note: nearly all actives have a fitted effect of over 45% in size. The essentials:
as §2

The nature of experiment [10]: qHTS RealTime-Glo MT Cell Viability Assay in HEK293 cells - 24 hour (AID 1224886). For activity change, negative = cytotoxicity: top concentration of the series differs between compounds. Note: nearly all actives have a fitted effect of over 50% in size. Note: potency is the fitted concentration of half-maximal effect. The essentials: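 Assay medium contained NanoLuc luciferase plus cell-permeant prosubstrate, added with HEK293 cells at 600 cells/well. After 5 h at 37 C/5% CO2 compounds were added; plates stayed at 37 C for 40 h with serial luminescence reads.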
% is set by controls: 0 for no effect and ±100 for the full control effect.

`CO[C@@]12[C@H](COC(N)=O)C3=C(C(=O)C(C)=C(N)C3=O)N1C[C@@H]1N[C@@H]12`: the Potency entry in experiment [1], in [2], in experiment [4], in [6], in experiment [7] and in [8] was “inactive” throughout. Besides, the Potency result in [9] is “inactive”. Moreover, the Potency in experiment [3] is 8.49 µM (active); in [5], 3.38 µM (active).

On to `O=C(O)c1c(O)c(-c2ccccc2)nc2ccccc12`, for which the Potency result in experiment [1], in experiment [2], in experiment [3], in [4], in [5] and in [10] was “inactive” each time. Further, the Potency entry in experiment [6], in experiment [8] and in experiment [9] was “inactive” throughout.

In the case of `OCC1CC=CCC1` (configuration not stated), the Potency result in experiment [1], in experiment [2], in experiment [3], in [4], in [5] and in experiment [10] was “inactive” each time. Further, the Potency entry in experiment [6], in experiment [8] and in experiment [9] was “inactive” in each case.

Consider `CCCCCCCCCOC(C)=O`, for which the Potency result in experiment [1], in [2], in experiment [3], in experiment [4], in [5] and in experiment [10] was “inactive” throughout. Also, the Potency entry in experiment [6], in experiment [8] and in experiment [9] was “inactive” in each case.

Turning to `C=CCOC(=O)/C=C\C(=O)OCC=C`, the Potency entry in [1], in experiment [2], in experiment [3], in [4], in experiment [5] and in [6] was “inactive” each time. Further, the Potency result in [7], in experiment [8] and in [9] was “inactive” throughout.

As for `CC(=O)[C@H]1CC[C@H]2[C@@H]3C[C@H](C)C4=CC(=O)CC[C@]4(C)[C@H]3[C@@H](O)C[C@]12C`, the Potency entry in experiment [1], in experiment [2], in [3], in experiment [4], in [5] and in experiment [6] was “inactive” each time. Further, the Potency entry in [9] was “inactive”. Also, in [8], the Potency is 0.379 µM (active).

For `C(=C\c1ccccc1)/CN1CCN(C(c2ccccc2)c2ccccc2)CC1`, the Potency entry in experiment [1], in experiment [2], in experiment [3], in experiment [4], in [5] and in experiment [6] was “inactive” throughout. In addition, the Potency result in experiment [7] and in experiment [9] was “inactive” throughout.

In the case of `O=c1[nH]c2ccc(S(=O)CCN3CCC(Cc4ccc(F)cc4)CC3)cc2o1` (configuration not stated), the Potency entry in experiment [1], in [2], in experiment [3], in experiment [4], in experiment [5] and in experiment [7] was “inactive” in each case.

For the molecule `CCCOC(=O)c1ccc(N)cc1`, the Potency result in experiment [1], in experiment [2], in experiment [3], in experiment [4], in [5] and in experiment [10] was “inactive” throughout. The Potency entry in experiment [6], in experiment [8] and in experiment [9] was “inactive” each time.

With `CCCCCC=CCC=CCCCCCCCC(=O)OCC`, the Potency result in experiment [1], in experiment [2], in experiment [3], in experiment [4], in experiment [5] and in [10] was “inactive” each time. In addition, the Potency entry in [6], in experiment [8] and in experiment [9] was “inactive” each time.

For `Cc1cnc(C)c(C)n1`, the Potency result in [1], in experiment [2], in [3], in experiment [5], in experiment [10] and in experiment [6] was “inactive” each time. The Potency result in [8] and in experiment [9] was “inactive” each time. Moreover, in experiment [4], the Potency is 51.3 µM (active).

Consider `CCOC(=O)c1ccccc1OC`, for which the Potency result in [1], in experiment [2], in experiment [3], in [4], in [5] and in [10] was “inactive” each time. The Potency entry in experiment [6], in experiment [8] and in experiment [9] was “inactive” in each case.

As to `CCC(Cc1ccccc1)(C(=O)c1ccc(N2CCOCC2)cc1)N(C)C` (configuration not stated), the Potency result in experiment [1], in [2], in experiment [3], in experiment [4], in [5] and in experiment [7] was “inactive” throughout. Also, the Potency entry in [8] and in experiment [9] was “inactive” each time.

With `O=C(CCCN1CCN(c2ccc(F)cc2)CC1)NC1c2ccccc2CSc2ccccc21` (configuration not stated), the Potency entry in experiment [1], in experiment [2], in experiment [4], in experiment [7] and in experiment [8] was “inactive” throughout. The Potency was 23.9 µM (active) in experiment [3], 16.9 µM (active) in [10] and 19 µM (active) in experiment [6].

For the molecule `O=C(Nc1ccccc1)Nc1ccccc1`, the Potency result in experiment [1], in [2], in experiment [3], in [4], in experiment [5] and in experiment [7] was “inactive” in each case. The Potency entry in experiment [8] and in [9] was “inactive” in each case.

On to `CN1CCN(c2c(F)cc3c(=O)c(C(=O)O)cn4c3c2OCN4C)CC1`, for which the cytotoxicity increase in experiment [1] was -5.3% [at 15.8 µM]; in experiment [3] it was -4.96% [at 15.8 µM]; in experiment [4], -22% [at 15.8 µM]; in experiment [9], -3.25% [at 15.8 µM]. In addition, the cytotoxicity in experiment [2] was -9.31% [at 15.8 µM]. In addition, in experiment [5], the activity change, negative = cytotoxic is 4.97% [at 15.8 µM]. The activity change, negative = cytotoxicity in [10] was 0.438% [at 15.8 µM]; in [6] it was 1.15% [at 15.8 µM]; in experiment [8], 2.43% [at 15.8 µM].

`CCC1(C)CC(=O)NC1=O` (configuration not stated): the Potency result in [1], in experiment [2], in [3], in experiment [4], in experiment [5] and in experiment [10] was “inactive” throughout. Besides, the Potency entry in experiment [6], in experiment [8] and in experiment [9] was “inactive” in each case.

Take `O=C(O)C(Cc1cc(I)c(O)c(I)c1)c1ccccc1` (configuration not stated): the Potency entry in experiment [1], in [2], in experiment [3], in experiment [4], in experiment [5] and in [10] was “inactive” throughout. Further, the Potency result in experiment [6], in experiment [8] and in [9] was “inactive” in each case.

As for `CCCCCCCCCCOS(=O)(=O)O`, the Potency entry in experiment [1], in [2], in experiment [3], in experiment [4], in experiment [5] and in experiment [10] was “inactive” throughout. The Potency result in [6], in experiment [8] and in experiment [9] was “inactive” in each case.

`CCCc1c(OCCCOc2ccc(OCC(=O)O)cc2)ccc(C(C)=O)c1O`: the Potency result in experiment [1], in experiment [2], in experiment [3], in experiment [4], in experiment [5] and in [10] was “inactive” throughout. Moreover, the Potency entry in [6] and in experiment [9] was “inactive” in each case.

Regarding `CO[C@H]1O[C@H](CO)[C@@H](O)[C@H](O)[C@H]1O`, the Potency result in experiment [1], in [2], in experiment [3], in experiment [4], in experiment [5] and in experiment [10] was “inactive” throughout. Further, the Potency entry in [6] and in [9] was “inactive” throughout.

`CCOC(=O)[C@@H](C)Oc1ccc(Oc2nc3ccc(Cl)cc3o2)cc1`: the Potency entry in experiment [1], in experiment [2], in [3], in experiment [4], in experiment [8] and in [9] was “inactive” in each case. In addition, the Potency was 8.71 µM (active) in experiment [5], 21.9 µM (active) in experiment [10] and 21.9 µM (active) in experiment [6].

As for `CCC(=O)Oc1ccc(/C(CC)=C(\CC)c2ccc(OC(=O)CC)cc2)cc1`, the Potency result in experiment [1], in experiment [2], in [3], in [4], in experiment [5] and in experiment [7] was “inactive” throughout. Besides, the Potency result in [8] and in experiment [9] was “inactive” throughout. Besides, the Potency in experiment [10] is 21.9 µM (active).

As to `Fc1ccccc1[C@@H](F)COC1CCC(Nc2ncnc3[nH]ncc23)CC1` (some centres not stated), the Potency result in [1], in experiment [2], in experiment [3], in experiment [4], in experiment [5] and in [7] was “inactive” each time. For the same molecule, in [9], the Potency result is “inactive”. For the same molecule, the Potency in experiment [10] was 21.9 µM (active).

Turning to `CCn1nc(C)c2c1C(=O)NCC(c1ccc(O)cc1)=N2`, the Potency result in experiment [1], in [2], in experiment [3], in [4], in experiment [5] and in experiment [10] was “inactive” in each case. The Potency result in experiment [6], in experiment [8] and in experiment [9] was “inactive” each time.

Take `Cc1oc(C)c(C(=O)Nc2ccccc2)c1C`: the Potency result in experiment [1], in [2], in experiment [3], in [4], in [5] and in experiment [7] was “inactive” in each case. The Potency result in [8] and in experiment [9] was “inactive” throughout. Further, the Potency in experiment [10] was 34.7 µM (active).

Consider `N#C/C(=C1\SCC(c2ccccc2Cl)S1)n1ccnc1` (configuration not stated), for which the Potency entry in [1], in experiment [2], in [3], in [4], in experiment [5] and in [7] was “inactive” in each case. Moreover, the Potency entry in experiment [8] and in experiment [9] was “inactive” throughout.

As to `Nc1ccc(C(=O)OCCCOC(=O)c2ccc(N)cc2)cc1`, the Potency result in experiment [1], in experiment [2], in experiment [3], in experiment [4], in experiment [5] and in [8] was “inactive” each time. In addition, the Potency result in experiment [9] is “inactive”. For the same molecule, the Potency in experiment [10] and in experiment [6] was 43.6 µM (active) in each case.

As for `CN(C)C(=O)Nc1ccc(Oc2ccc(Cl)cc2)cc1`, the Potency entry in [1], in [2], in experiment [4], in [5], in [7] and in experiment [8] was “inactive” each time. In experiment [9], the Potency entry was “inactive”.

The values are drawn from PubChem BioAssay (Tox21).
